Test results taken from the supplement of paper PMC11732987, “Enantioselective OTUD7B fragment discovery through chemoproteomics screening and high-throughput optimisation” (Communications Chemistry, 2025).

Legend:
Experiment in all cases: log2 ratio of Biotin-Ahx-Ub-VS probe labelling (fragment/DMSO); higher = less target engagement (more negative = stronger competition), active = hit call of the paper (q ≤ 0.05, log2 ratio ≤ -1)
Details in all cases: compound concentration: 200 uM; treatment time: 3 h
USP42 = target: T1, USP42 (UniProt Q9H9J4)
T1 sequence (whole entry): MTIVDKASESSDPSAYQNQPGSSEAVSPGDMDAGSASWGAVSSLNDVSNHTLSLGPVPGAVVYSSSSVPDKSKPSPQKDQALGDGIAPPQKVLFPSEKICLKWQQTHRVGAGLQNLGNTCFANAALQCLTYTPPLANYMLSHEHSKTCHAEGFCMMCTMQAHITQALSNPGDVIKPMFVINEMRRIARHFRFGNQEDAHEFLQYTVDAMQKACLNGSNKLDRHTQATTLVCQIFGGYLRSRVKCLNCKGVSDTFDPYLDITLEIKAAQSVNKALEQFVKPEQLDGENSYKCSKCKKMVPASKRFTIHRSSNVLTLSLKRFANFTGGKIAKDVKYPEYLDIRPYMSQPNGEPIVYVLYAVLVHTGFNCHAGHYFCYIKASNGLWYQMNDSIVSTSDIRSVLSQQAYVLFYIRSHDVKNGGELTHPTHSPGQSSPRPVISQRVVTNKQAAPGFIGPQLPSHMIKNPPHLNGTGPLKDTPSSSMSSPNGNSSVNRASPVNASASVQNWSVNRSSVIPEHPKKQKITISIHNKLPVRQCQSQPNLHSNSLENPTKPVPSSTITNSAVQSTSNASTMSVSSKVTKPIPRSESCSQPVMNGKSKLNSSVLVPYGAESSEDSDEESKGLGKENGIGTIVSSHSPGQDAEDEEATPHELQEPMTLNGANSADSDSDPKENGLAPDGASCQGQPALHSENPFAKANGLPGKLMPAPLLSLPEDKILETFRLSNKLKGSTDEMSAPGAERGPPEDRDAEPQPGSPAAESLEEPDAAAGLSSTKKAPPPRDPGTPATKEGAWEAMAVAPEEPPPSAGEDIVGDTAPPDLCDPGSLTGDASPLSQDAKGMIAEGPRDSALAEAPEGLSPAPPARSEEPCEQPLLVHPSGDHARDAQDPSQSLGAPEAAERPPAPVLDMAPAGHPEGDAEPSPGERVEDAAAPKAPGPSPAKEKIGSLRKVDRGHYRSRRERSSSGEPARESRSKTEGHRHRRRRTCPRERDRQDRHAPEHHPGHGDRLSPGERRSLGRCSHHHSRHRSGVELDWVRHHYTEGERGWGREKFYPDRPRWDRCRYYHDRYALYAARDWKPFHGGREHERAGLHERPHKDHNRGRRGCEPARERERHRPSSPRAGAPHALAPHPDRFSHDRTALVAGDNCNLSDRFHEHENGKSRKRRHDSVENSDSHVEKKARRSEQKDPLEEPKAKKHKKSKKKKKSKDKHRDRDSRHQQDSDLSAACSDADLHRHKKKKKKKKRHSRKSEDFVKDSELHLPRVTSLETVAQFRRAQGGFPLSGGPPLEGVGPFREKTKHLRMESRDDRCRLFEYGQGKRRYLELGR
How it was run: (§1)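 Global-median-normalised Spectronaut label-free quantities were compared by unpaired t-test, and values are average log2 ratios of fragment over vehicle. Only proteins with ≥2 unique peptides were used. HEK293T lysate (495 µg per sample) was treated in triplicate with fragment at 200 µM or vehicle for 3 h and then with Biotin-Ahx-Ub-VS at 0.5 µM final for 1 h. Labelled DUBs were then NeutrAvidin-enriched, digested with LysC and trypsin, and run by diaPASEF LC-MS/MS.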

USP46 = USP46 (UniProt P62068)
Sequence of USP46 (P62068 whole entry): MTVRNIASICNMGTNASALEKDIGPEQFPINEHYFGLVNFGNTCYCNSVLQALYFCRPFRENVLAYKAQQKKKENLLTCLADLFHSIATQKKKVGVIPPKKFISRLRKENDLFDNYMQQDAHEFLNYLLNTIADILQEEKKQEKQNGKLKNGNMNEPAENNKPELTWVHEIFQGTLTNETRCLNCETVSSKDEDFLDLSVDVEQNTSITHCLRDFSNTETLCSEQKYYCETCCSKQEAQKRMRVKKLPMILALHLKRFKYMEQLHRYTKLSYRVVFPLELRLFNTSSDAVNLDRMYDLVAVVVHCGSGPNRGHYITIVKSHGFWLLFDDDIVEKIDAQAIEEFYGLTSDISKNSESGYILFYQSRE
How it was run: as §1

USP47 = target: T2, USP47 (UniProt Q96K76)
T2 sequence (whole entry): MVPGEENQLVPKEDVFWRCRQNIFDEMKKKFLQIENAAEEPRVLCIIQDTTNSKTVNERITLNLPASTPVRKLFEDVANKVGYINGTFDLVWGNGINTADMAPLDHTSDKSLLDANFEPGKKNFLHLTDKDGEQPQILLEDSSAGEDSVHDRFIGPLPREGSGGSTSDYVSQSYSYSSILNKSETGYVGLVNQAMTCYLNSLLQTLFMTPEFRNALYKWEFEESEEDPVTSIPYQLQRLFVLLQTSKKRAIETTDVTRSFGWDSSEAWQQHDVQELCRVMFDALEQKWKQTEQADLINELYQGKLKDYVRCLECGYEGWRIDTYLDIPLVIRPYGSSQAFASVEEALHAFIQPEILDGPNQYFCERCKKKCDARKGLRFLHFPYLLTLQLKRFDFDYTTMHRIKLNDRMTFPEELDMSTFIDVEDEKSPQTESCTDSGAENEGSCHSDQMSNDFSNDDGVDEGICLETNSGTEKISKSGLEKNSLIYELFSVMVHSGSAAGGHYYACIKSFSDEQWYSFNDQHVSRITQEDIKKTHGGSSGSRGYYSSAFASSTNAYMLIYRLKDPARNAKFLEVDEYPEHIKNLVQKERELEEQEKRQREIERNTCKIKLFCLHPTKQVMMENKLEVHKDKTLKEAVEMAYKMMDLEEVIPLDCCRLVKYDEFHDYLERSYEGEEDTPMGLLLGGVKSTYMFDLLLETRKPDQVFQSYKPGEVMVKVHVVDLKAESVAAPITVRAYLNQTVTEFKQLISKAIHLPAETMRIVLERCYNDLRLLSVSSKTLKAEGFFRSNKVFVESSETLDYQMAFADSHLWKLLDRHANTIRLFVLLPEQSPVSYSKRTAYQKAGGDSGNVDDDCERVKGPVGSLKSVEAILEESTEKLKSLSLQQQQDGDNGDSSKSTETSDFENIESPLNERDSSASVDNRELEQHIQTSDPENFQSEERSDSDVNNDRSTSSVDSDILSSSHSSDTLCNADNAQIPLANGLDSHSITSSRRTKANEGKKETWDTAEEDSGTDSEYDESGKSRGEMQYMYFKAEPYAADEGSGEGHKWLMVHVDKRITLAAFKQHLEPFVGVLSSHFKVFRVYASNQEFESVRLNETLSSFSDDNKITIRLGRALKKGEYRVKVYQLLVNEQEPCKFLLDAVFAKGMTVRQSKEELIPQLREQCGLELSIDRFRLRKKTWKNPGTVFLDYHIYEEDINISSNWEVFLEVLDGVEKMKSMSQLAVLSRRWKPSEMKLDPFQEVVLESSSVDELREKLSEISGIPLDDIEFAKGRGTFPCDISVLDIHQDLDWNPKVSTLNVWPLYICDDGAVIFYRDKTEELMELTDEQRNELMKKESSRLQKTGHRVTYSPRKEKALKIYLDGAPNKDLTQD
How it was run: as §1

USP48 = target: T3, USP48 (UniProt Q86UV5)
T3 sequence (whole entry): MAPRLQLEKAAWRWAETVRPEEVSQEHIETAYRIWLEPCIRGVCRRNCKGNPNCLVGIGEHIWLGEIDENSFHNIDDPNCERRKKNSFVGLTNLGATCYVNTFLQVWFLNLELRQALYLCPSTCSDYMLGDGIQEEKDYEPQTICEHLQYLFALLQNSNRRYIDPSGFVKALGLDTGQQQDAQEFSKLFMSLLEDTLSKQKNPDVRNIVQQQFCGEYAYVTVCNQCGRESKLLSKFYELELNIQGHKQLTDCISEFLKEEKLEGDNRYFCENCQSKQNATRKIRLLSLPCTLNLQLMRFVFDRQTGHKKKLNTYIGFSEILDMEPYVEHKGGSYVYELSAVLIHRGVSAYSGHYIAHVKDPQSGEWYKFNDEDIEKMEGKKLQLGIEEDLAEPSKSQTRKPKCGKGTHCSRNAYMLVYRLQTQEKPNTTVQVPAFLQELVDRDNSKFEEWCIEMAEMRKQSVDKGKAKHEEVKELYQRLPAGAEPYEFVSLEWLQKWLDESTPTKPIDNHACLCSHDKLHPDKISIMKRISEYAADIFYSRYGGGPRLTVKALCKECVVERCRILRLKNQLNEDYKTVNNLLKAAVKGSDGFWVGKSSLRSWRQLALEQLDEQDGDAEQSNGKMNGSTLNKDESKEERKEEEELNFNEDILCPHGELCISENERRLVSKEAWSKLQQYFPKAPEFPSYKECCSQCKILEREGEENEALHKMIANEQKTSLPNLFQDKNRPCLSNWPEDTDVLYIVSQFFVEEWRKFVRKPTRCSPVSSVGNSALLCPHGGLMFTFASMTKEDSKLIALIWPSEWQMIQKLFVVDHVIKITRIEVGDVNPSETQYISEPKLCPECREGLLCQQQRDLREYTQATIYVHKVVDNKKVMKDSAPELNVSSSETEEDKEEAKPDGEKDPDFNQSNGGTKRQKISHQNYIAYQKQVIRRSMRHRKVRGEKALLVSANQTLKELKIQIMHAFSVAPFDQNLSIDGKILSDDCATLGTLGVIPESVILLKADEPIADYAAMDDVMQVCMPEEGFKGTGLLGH
How it was run: as §1

USP5 = target: T4, USP5 (UniProt P45974)
T4 sequence (whole entry): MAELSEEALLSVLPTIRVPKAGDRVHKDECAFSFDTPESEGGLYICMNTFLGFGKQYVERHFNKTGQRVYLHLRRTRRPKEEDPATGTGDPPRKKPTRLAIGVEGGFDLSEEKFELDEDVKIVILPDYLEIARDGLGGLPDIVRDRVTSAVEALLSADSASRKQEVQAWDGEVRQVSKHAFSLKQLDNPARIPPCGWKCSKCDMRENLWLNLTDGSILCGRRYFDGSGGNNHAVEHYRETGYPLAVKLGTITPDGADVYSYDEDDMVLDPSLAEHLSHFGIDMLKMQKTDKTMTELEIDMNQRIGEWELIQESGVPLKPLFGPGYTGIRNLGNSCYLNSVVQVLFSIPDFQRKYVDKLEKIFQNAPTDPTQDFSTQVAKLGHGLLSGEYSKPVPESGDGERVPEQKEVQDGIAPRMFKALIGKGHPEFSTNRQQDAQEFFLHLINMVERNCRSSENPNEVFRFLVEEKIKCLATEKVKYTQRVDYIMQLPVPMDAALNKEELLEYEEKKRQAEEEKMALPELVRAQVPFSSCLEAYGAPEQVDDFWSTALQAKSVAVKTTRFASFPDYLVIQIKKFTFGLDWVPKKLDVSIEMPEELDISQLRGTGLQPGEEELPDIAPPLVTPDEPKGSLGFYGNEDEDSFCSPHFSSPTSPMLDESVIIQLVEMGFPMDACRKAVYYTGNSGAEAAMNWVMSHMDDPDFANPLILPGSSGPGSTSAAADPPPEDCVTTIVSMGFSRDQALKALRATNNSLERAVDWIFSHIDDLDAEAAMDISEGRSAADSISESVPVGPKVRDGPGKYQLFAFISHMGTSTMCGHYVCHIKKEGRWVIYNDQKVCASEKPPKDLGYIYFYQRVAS
How it was run: as §1

USP54 = USP54 (UniProt Q70EL1)
Sequence of USP54 (Q70EL1 whole entry): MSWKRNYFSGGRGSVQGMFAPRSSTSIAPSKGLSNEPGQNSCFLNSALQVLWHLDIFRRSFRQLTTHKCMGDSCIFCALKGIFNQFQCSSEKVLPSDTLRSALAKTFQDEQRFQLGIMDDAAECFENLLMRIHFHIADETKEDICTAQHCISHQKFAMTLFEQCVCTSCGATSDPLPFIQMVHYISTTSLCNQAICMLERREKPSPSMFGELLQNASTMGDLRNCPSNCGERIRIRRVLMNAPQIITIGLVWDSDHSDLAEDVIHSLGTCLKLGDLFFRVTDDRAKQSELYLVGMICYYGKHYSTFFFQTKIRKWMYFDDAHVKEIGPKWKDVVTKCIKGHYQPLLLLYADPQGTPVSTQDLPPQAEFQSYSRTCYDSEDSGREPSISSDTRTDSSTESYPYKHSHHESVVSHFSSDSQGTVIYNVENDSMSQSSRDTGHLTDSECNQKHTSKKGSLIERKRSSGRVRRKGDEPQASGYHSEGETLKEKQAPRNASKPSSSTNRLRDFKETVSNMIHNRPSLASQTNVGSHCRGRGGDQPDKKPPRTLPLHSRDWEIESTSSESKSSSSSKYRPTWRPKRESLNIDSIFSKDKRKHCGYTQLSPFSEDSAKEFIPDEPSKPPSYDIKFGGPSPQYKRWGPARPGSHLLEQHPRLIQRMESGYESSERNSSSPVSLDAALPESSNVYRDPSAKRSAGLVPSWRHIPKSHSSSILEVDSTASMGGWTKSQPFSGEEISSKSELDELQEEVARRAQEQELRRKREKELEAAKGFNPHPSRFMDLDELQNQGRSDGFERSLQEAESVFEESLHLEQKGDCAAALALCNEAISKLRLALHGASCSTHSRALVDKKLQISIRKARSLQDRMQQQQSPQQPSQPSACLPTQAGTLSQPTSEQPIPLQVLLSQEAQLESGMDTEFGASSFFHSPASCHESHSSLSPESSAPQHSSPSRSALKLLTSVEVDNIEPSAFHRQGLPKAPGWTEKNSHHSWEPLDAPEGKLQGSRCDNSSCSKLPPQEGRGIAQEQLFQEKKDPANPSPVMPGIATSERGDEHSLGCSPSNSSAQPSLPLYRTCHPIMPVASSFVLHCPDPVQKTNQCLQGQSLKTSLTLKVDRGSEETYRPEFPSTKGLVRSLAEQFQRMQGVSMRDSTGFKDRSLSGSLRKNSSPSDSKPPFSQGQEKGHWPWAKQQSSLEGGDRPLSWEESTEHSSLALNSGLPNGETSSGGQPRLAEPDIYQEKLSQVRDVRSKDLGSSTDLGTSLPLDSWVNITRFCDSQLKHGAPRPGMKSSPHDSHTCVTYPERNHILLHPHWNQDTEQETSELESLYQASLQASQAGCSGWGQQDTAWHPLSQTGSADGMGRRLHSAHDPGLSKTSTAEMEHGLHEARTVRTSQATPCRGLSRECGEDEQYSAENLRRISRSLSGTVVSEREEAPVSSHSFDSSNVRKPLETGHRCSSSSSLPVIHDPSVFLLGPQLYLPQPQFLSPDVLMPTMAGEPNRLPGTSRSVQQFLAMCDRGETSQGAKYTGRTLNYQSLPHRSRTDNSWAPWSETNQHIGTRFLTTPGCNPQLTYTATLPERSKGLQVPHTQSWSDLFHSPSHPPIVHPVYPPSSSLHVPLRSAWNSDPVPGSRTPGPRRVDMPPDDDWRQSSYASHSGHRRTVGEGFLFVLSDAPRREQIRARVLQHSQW
How it was run: as §1

USP7 = USP7 (UniProt Q93009)
Sequence of USP7 (Q93009 whole entry, looked up): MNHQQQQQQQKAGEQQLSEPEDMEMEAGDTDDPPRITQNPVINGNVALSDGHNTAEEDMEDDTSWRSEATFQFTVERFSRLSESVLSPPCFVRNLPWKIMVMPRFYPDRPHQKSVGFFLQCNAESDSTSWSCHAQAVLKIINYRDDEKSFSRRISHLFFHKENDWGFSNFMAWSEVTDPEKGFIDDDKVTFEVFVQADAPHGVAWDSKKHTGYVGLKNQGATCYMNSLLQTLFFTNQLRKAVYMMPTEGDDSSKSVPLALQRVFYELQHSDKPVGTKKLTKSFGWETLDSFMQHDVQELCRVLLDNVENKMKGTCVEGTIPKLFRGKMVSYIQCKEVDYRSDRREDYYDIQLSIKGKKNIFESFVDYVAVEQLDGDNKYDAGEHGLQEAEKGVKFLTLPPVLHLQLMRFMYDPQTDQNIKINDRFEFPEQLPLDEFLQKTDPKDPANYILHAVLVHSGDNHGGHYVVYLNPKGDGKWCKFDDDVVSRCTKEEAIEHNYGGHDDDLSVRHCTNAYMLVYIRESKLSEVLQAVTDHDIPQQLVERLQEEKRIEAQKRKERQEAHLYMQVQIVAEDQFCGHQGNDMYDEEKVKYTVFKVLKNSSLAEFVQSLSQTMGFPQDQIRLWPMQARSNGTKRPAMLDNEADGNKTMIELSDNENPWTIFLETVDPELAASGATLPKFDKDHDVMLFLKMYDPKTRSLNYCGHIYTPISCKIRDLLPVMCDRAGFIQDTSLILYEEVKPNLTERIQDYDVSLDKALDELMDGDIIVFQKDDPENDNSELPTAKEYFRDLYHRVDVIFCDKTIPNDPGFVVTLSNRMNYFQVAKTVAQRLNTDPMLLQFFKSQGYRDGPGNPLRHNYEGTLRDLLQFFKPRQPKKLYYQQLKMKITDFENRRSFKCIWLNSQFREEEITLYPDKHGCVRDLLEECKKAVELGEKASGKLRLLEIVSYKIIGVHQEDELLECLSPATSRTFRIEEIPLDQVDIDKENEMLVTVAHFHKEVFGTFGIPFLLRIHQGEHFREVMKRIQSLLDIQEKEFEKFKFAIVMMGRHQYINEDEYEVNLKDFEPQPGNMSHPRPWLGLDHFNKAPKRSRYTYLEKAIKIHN
How it was run: as §1

USP8 = target: T5, USP8 (UniProt P40818)
T5 sequence (whole entry): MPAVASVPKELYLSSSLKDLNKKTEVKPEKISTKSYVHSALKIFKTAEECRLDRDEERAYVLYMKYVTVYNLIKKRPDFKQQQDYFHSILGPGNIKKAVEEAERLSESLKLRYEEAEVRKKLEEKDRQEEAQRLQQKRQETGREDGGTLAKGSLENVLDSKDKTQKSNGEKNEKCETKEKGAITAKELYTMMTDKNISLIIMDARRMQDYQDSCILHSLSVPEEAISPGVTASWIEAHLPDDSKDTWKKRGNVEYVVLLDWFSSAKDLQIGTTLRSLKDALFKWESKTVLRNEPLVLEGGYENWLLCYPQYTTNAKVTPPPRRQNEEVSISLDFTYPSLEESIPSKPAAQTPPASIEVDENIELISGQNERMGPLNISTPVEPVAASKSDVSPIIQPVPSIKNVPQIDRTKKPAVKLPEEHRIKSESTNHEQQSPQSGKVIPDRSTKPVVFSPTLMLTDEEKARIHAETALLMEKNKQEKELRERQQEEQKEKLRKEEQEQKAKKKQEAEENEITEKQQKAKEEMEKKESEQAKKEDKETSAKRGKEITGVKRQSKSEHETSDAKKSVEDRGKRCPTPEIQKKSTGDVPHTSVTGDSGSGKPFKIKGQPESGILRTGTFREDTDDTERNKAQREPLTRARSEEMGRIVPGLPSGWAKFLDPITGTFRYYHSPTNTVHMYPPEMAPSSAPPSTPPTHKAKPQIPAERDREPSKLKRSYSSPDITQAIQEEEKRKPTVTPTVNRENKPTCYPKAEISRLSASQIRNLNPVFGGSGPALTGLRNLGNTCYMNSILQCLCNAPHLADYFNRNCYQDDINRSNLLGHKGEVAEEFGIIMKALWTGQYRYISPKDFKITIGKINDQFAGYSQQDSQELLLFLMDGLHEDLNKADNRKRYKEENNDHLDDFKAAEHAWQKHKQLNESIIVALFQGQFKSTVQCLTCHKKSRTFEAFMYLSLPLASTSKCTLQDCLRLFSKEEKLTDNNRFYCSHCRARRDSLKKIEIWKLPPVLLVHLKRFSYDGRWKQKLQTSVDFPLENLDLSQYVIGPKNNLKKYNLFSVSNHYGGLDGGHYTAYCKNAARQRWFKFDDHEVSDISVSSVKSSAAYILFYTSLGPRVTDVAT
How it was run: as §1

USP9X = USP9X (UniProt Q93008)
How it was run: as §1

UniProt O00487 = target: UniProt O00487
Sequence of UniProt O00487 (O00487 whole entry): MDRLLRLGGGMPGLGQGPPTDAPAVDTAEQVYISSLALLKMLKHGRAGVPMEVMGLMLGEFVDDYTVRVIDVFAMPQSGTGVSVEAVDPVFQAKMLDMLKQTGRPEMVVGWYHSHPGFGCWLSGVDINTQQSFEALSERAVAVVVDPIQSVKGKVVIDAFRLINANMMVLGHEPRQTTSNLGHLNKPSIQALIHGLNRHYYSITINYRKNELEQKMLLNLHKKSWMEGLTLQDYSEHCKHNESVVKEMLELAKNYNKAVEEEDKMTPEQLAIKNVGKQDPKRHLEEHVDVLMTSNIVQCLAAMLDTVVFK
How it was run: as §1

Measured: log2 ratio of Biotin-Ahx-Ub-VS probe labelling

Cl.Cn1nc2c(c1CNC(=O)CCl)CCCC2
inactive: USP42 -0.241 | USP46 0.117 | USP47 0.0138 | USP48 -0.0889 | USP5 0.0696 | USP54 0.268 | USP7 -0.055 | USP8 -0.598 | USP9X -0.188 | UniProt O00487 0.0603
